Results: the OligoGym collection

biological target: DEXI; test: pooled miR-30 sensor sort-seq; sequence = guide strand; conditions: shRNA
Further: reference of the scale not given here.

Sequence | sensor-assay potency score (higher = more potent)
TAGTACAGGATCAGCACATTGA | -0.394
TAACGTGGCACTCACCAGCATG | -1.35
TAACCTGAAATGAAGGAGCGAG | -0.355
TCAAAGACGTCGAGCTCCGAGT | -0.796

biological target: DGKE; test: as above; conditions: shRNA

Sequence | sensor-assay potency score (higher = more potent)
TGAACATGTATCTACTTGCGTG | -0.503
TTGAACTTTCCATCGATCTAGT | 0.305
TTGCACTAAACAATCTTTGGTT | 0.42
TTTTGGATGAACATGTATCTAC | -0.088
TTTGACAGTAATCATTTCCTTT | -0.513
TTAATTTGATCTTTCCACCCAC | 0.385
TTTGTTACTTGAACTTTCCATC | -0.49
TTACTTGAACTTTCCATCGATC | -0.458
TTTAATTCCATCTGCTTCCATT | -0.836
TTCTTGAGCATAATCTCCTTGC | -0.369
TTGACAGCCACACTGCTGCTTG | 0.0149

biological target: DGKH; test: as above; conditions: shRNA

Sequence | sensor-assay potency score (higher = more potent)
TTTACCAGAATCACACTTCTGC | 0.827
TTTCTTTAAACTATTTGCCCGC | -0.524
TTGTTGATAATCGAACTCCCAG | -0.448
TTCATCTTCTATAATGTCCTTC | 0.785
TTGCTCTACAGAAACCATCGGA | 0.0953
TGAACTTGTCTTCTGCTTCTGA | 0.759
TAGAGGACTAACACAGAACGAA | -0.365
TACAGTTTCACATAGCGTCTTG | -0.34
TAACATTTTGTTGATAATCGAA | -0.475
TAAATCAAACACCTGAGCCGGA | 0.112
TTGAATTTACACACTTCGCAGG | -0.529
TATGTCATTATACTCCACCTGT | -0.182

biological target: DHCR7; test: as above; conditions: shRNA

Sequence | sensor-assay potency score (higher = more potent)
TGAAGTCAAACCACTTCCCGAT | -0.223
TTGCCTGTGAATTTGCAGTCTC | -0.449
TTGGCTTTGGGAATGTTGGGTT | 0.501
TTGCAGTCTCTGGCGCTGGTGG | -0.837
TCAATGGTCTTCAGGTACCAGG | -1.35
TTGAAGTCAAACCACTTCCCGA | -0.639
TTAAACTCGATGCCCATCATGT | -0.575
TAGTTGTAAAAGAAATTGCCTG | -0.825
ATGGTCTTCAGGTACCAGGTTT | -0.879
TGAATTTGCAGTCTCTGGCGCT | 0.0615
TTGTAAAAGAAATTGCCTGTGA | 0.127
TTGAAGAACAGCTTGAAGTCAA | 0.748
TTGTCGAAGATGATGGTGGGCG | -0.346
